Screening results deposited in PubChem BioAssay by National Center for Advancing Translational Sciences (NCATS).
PNC assembly inh = High Content Assay for Compounds that inhibit the Assembly of the Perinucleolar Compartment. PC3M PTB-GFP, PNC prevalence imaging, 16 h; active compounds read low. activity change (PNC), negative = inhibition, % at 10 µM. hit rate 3.1% among 140,000;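 active means readout at or below -70, meaning at least 70% loss of cells showing the perinucleolar compartment, a nuclear body marking cancer cells; inconclusive means readout between -30 and a set limit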
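Compounds are pinned in duplicate onto adhered PC3M cells stably expressing GFP-tagged PTB and incubated 16 h at 37 C. Cells are then fixed, nuclei stained with Hoechst, and PNC-positive cells counted.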
LMNA splice mod = qHTS Assay for Modulators of Lamin A Splicing. HeLa LMNA splicing GFP/RFP minigene ratio, 48 h. Potency, µM (series often up to 46.1 µM), most hits filed as inhibitors. hit rate 0.01% among 200,000. AID 1487, 2009; active means well fitted inhibition curve with a large enough effect in the signal ratio, with a control signal flat, not every such curve was filed as active; inconclusive means small, poorly fitted or top-dose-only effect, or effect the other way, or a change in a side signal; the % refers to the signal ratio
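S3 HeLa cells stably expressing lamin A-EGFP splicing minigene plus DsRed2, 600 cells/well, 48 h compound exposure at 37C. Laser-scanning cytometry; analysed as GFP (500-530 nm)/RFP (575-640 nm) total intensity ratio; 0.5% DMSO vehicle.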
IMPase inh = qHTS Assay for Identifying the Cell-Membrane Permeable IMPase Inhibitors | Inositol monophosphatase 1 (Rattus norvegicus), P97697 | CHO-M1 cells, IP1 accumulation, HTRF TR-FRET ratio | inhibition (IP1 accumulation), % at 46.1 µM | 120,000 tested, under 10 active; active means well fitted curve in the direction sought with a large enough effect in the signal ratio, not every such curve was filed as active; inconclusive means small, poorly fitted or top-dose-only effect, or a change in a side signal; inactive means no such curve, though single readings can be large or run the other way; the % refers to the signal ratio;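 further: cells stimulated with carbachol in lithium chloride buffer; higher means more IMPase inhibition seen as more IP1 and lower FRET ratio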
Target sequence (P97697 whole entry, looked up): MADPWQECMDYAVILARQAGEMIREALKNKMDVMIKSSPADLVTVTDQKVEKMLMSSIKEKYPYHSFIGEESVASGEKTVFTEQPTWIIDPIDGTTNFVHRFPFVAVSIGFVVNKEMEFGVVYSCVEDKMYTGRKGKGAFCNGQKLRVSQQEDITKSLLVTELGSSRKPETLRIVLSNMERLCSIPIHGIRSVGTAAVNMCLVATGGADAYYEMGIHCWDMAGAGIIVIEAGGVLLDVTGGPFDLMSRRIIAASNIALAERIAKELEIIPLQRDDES
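In this qHTS, compounds (final up to 46 uM) act on CHO-M1 cells that are then activated through the M1 receptor with carbachol, in pH 7.4 buffer containing 50 mM LiCl, for 30 min. IP1 accumulation is quantified by the IP-One immunoassay.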
A number is an active result. This is one part of a sample in which hits are shown more often than they occur.

For CS(=O)(=O)Nc1cccc(-c2ccc3ncnc(NCCN4CCOCC4)c3c2)c1 the results were LMNA splice mod inactive.
`CCOc1ccccc1C(=O)NCc1nc2cccnc2n1Cc1ccc(C)cc1` gave LMNA splice mod inactive.
For Cc1cccc(Cn2c(SCCN3CCOCC3)nc3c2c(=O)n(C)c(=O)n3C)c1 the results were PNC assembly inh inactive, LMNA splice mod inactive and IMPase inh inactive.
`COC(=O)c1ccccc1NC(=O)C(=O)NCC1CCCO1` (stereo not given) gave PNC assembly inh inactive, LMNA splice mod inactive and IMPase inh inactive.
Screening CCC1C/C(=C/c2ccco2)C(=O)/C(=C/c2ccco2)C1 (stereo not given) returned PNC assembly inh -119, LMNA splice mod inconclusive and IMPase inh inactive.
`COC(=O)c1ccccc1NC(=O)c1cc(CN2CCOCC2)on1` gave LMNA splice mod inactive.
`CS(=O)(=O)c1ccc(N)cc1` gave PNC assembly inh -88, LMNA splice mod inactive and IMPase inh inactive.
For CCOC(=O)C(C)NC(=O)C1CCN(c2ncnc3c2nc2n3CCCCC2)CC1 (stereo not given) the results were LMNA splice mod inactive.
Screening O=c1c(-c2ccnn2-c2ccc(F)cc2)cnc2n1CCS2 returned PNC assembly inh inactive, LMNA splice mod inactive and IMPase inh inconclusive.
`O=C(COCc1nc2ccccc2c(=O)[nH]1)NCC1CCCCC1` gave PNC assembly inh -100, LMNA splice mod inactive and IMPase inh inactive.
For CN(C(=O)CSc1nnc2[nH]c(=O)cc(-c3ccccc3)n12)c1ccccc1 the results were LMNA splice mod inactive.
For O=C(NC(=S)N1CCCCC1)C12CC3CC(CC(C3)C1)C2 the results were PNC assembly inh inactive, LMNA splice mod inactive and IMPase inh inactive.
Screening Cc1c(C(=O)OCCOc2ccccc2)[nH]c2c1C(=O)CC(c1ccc(C(C)(C)C)cc1)C2 (stereo not given) returned IMPase inh inactive.
CC(C)(C)OC(=O)N1CCC(c2c(C(=O)NCCN3CCOCC3)cnn2-c2ccc(F)cc2)CC1 was read as LMNA splice mod inactive.
For CCOc1ccccc1C(=O)N1CCc2cc(OC)c(OC)cc2C1COc1ccc(OC)cc1 (stereo not given) the results were LMNA splice mod inactive.
For Cc1ccc(-c2cc(C(=O)NCc3cccs3)no2)cc1 the results were PNC assembly inh inactive, LMNA splice mod inactive and IMPase inh inactive.
`Cc1cc(NC(=O)CCC(=O)N(CCC(C)C)CC(=O)NCC2CCCO2)no1` (stereo not given) gave PNC assembly inh inactive, LMNA splice mod inactive and IMPase inh inactive.
Screening O=S(=O)(c1ccc(Cl)cc1)N1c2ccccc2Oc2nc3ccccc3nc21 returned PNC assembly inh inactive, LMNA splice mod inactive and IMPase inh inactive.
For C=CCn1c(SCCCc2ccccc2)nc2c1c(=O)[nH]c(=O)n2C the results were PNC assembly inh inactive, LMNA splice mod inconclusive and IMPase inh inactive.
`COc1ccccc1C1C2CCCCC2(O)CCN1CC(=O)Nc1ccccc1` (stereo not given) gave PNC assembly inh -104, LMNA splice mod inactive and IMPase inh inactive.
CC(=O)c1cccc(-n2nnnc2SCC(=O)Nc2ccccc2N2CCCCC2)c1 was read as PNC assembly inh -105.7, LMNA splice mod inactive and IMPase inh inactive.
`COCCNC(=O)CN1CCC(NC(=O)c2ccco2)CC1` gave LMNA splice mod inactive.
Cc1ccc(S(=O)(=O)N2CCCC(C(=O)NC3=NCCS3)C2)cc1 (stereo not given) was read as PNC assembly inh -103, LMNA splice mod inactive and IMPase inh inactive.
For COCCn1c(C)cc(O)c(C(c2ccc(C)cc2)N2CCCCC2)c1=O (stereo not given) the results were LMNA splice mod inactive.
Screening COc1ccc(NC(=S)N(CCCN2CCCCC2)Cc2cccs2)cc1 returned PNC assembly inh -105 and LMNA splice mod inactive.
Screening O=C(NCc1cccs1)c1cc(-c2cccc(Cl)c2)on1 returned PNC assembly inh -124.1, LMNA splice mod inactive and IMPase inh inactive.
`Cc1ccccc1-n1c(SCC(=O)N2CCN(c3ccccc3)CC2)nnc1-c1ccncc1` gave PNC assembly inh inactive, LMNA splice mod inactive and IMPase inh inactive.
For Cc1ccc(N2C(=O)CS(=O)(=O)C23C(=O)N(C)c2ccccc23)cc1F (stereo not given) the results were LMNA splice mod inactive.
`Cc1nc2ccccc2n1/C(=N/S(=O)(=O)c1ccc(Br)cc1)c1ccccc1` gave PNC assembly inh -100, LMNA splice mod inactive and IMPase inh inactive.
Screening COc1ccc(-c2c(=O)n(OCc3ccccc3[N+](=O)[O-])c3ccccc3[n+]2[O-])c(OC)c1 returned LMNA splice mod inactive.
COc1ccc(CCn2c(C)ccc2C)cc1OC was read as PNC assembly inh -100.0, LMNA splice mod inactive and IMPase inh inactive.
`CCOC(=O)CNC(=O)CSc1nc2cccnc2n1C1CCCCC1` gave PNC assembly inh -93, LMNA splice mod inactive and IMPase inh inactive.
`O=C1CCCN1c1ccc(S(=O)(=O)N2CCCCC2)cc1[N+](=O)[O-]` gave LMNA splice mod inactive.
Screening CCN(CC)c1ccc2cc(C(N)=O)c(=O)oc2c1 returned PNC assembly inh -105, LMNA splice mod inactive and IMPase inh inactive.
Cc1ccc(NC2Sc3ccccc3NC2=O)cc1 (stereo not given) was read as LMNA splice mod inactive.
For O=C(O)CCc1nn2cc(-c3ccccc3)nc2[nH]c1=O the results were PNC assembly inh -100, LMNA splice mod inactive and IMPase inh inconclusive.
Cc1cc(C)c(S(=O)(=O)N(CC(=O)O)C2CCCCC2)c(C)c1 was read as PNC assembly inh -97.3, LMNA splice mod inactive and IMPase inh inactive.
For CCOc1ccccc1OCC(=O)Nc1ccc(S(=O)(=O)Nc2ncccn2)cc1 the results were PNC assembly inh inactive, LMNA splice mod inactive and IMPase inh inactive.
For O=Nc1ccc(NOC(=O)c2ccc(Br)cc2)cc1 the results were PNC assembly inh inactive, LMNA splice mod inactive and IMPase inh inactive.
COc1ccc(OCCCC(=O)Nc2nncs2)cc1 was read as PNC assembly inh -100, LMNA splice mod inactive and IMPase inh inactive.
Screening Cc1ccc(C(=O)O/N=C/c2c(N3CCOCC3)n(C)c3ccccc23)cc1 returned PNC assembly inh inactive, LMNA splice mod inconclusive and IMPase inh inactive.
Screening CN1CCNC(=O)C1CC(=O)NCCc1ccccc1F (stereo not given) returned LMNA splice mod inactive.
For COCCCNC(=O)C1CCCN(S(=O)(=O)c2ccc(C)cc2)C1 (stereo not given) the results were PNC assembly inh -100, LMNA splice mod inactive and IMPase inh inactive.
Cc1csc(NC(=O)CCSCCc2ccccn2)n1 was read as PNC assembly inh inactive, LMNA splice mod inactive and IMPase inh inactive.
`CC(C)OC(=O)CSc1nc2cccnc2n1C1CCCCC1` gave PNC assembly inh inactive, LMNA splice mod inactive and IMPase inh inactive.
For O=C(NCCCN1CCN(c2cccc(Cl)c2)CC1)c1sc2ncccc2c1-n1cccc1 the results were LMNA splice mod inactive.
`N#Cc1cc2c(nc1SCc1ccncc1)CCC2` gave PNC assembly inh inactive, LMNA splice mod inactive and IMPase inh inactive.
Screening Cc1ccccc1OCc1nc2ccccc2c(=O)n1NC(=O)c1ccco1 returned PNC assembly inh -100, LMNA splice mod inactive and IMPase inh inactive.
